# Assay results from the supplement of paper PMC8728848.
# Many of the other results were omitted from the sample, so the strongest signals are more common in it than they were.
# B1: LFA (Limax flavus) (protein)
# chain: MSVLFLAASFLLLASFELVAAQGCPRQDPGDWIVIQRRLNADVNFYRGWADYKHGFGDLRCNFWLGNEKIHQLTSHGRYKLRVEFTFNNKSYFAEYSTFKILGEADKYKLQVGGYSGNAGDALTFHNGMAFSTNDRDNDADSIDCAKVYHGAWWYKTCHESNLNGKWGSKKYGEGLNWKAKTTFTATATSSLLKIKALK
# How the values were obtained:
# Assay in all cases: glycan array binding signal (z-score within array); higher = stronger binding
# Details in all cases: glycan notation: IUPAC condensed, linker removed
# [1] = target: Fuc(a1-2)Gal(b1-3)GlcNAc(b1-2)Man(a1-3)[Fuc(a1-2)Gal(b1-3)GlcNAc(b1-2)Man(a1-6)]Man(b1-4)GlcNAc(b1-4)GlcNAc
# Summary of the method: (§1)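 Arrays were curated from the Consortium for Functional Glycomics database, 3228 in total, and kept only where the protein sequence was available. Binding is expressed as a within-array Z-score. This score was averaged across arrays of the same protein sequence at different concentrations or buffers and across linkers, and negative values can be read as non-binding.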
# [2] = target: Fuc(a1-2)Gal(b1-3)GlcNAc(b1-3)[Neu5Ac(a2-6)Gal(b1-4)GlcNAc(b1-6)]Gal(b1-4)Glc
# Summary of the method: as §1
# [3] = target: Fuc(a1-2)Gal(b1-4)Fuc(a1-3)]GlcNAc(b1-2)Man(a1-3)[Fuc(a1-2)Gal(b1-4)[Fuc(a1-3)]GlcNAc(b1-2)Man(a1-6)]Man(b1-4)GlcNAc(b1-4)GlcNAc
# Summary of the method: as §1
# [4] = target: Fuc(a1-2)Gal(b1-4)GlcNAc(b1-3)[Fuc(a1-2)Gal(b1-4)GlcNAc(b1-6)]GalNAc
# Summary of the method: as §1
# [5] = target: Fuc(a1-2)[Gal(a1-3)]Gal(b1-4)[Fuc(a1-3)]GlcNAc
# Summary of the method: as §1
# [6] = target: Fuc(a1-2)[GalNAc(a1-3)]Gal(b1-4)GlcNAc(b1-3)Gal(b1-4)GlcNAc
# Summary of the method: as §1
# [7] = target: Fuc(a1-2)[GalNAc(a1-3)]Gal(b1-4)GlcNAc(b1-3)[Fuc(a1-2)[GalNAc(a1-3)]Gal(b1-4)GlcNAc(b1-6)]GalNAc
# Summary of the method: as §1
# [8] = target: Fuc(a1-2)[GalNAc(a1-3)]Gal(b1-4)[Fuc(a1-3)]GlcNAc(b1-3)GalNAc
# Summary of the method: as §1
# [9] = target: Fuc(a1-2)[GalNAc(a1-4)]Gal(b1-4)GlcNAc
# Summary of the method: as §1
# [10] = target: Fuc(a1-3)[Gal(b1-4)]GlcNAc(b1-2)Man(a1-3)[Fuc(a1-3)[Gal(b1-4)]GlcNAc(b1-2)Man(a1-6)]Man(b1-4)GlcNAc(b1-4)[Fuc(a1-6)]GlcNAc
# Summary of the method: as §1
# [11] = target: Fuc(a1-3)[Gal(b1-4)]GlcNAc(b1-3)Gal(b1-4)[Fuc(a1-3)]GlcNAc
# Summary of the method: as §1
# [12] = target: Gal(a1-3)Gal(b1-3)GlcNAc(b1-3)GalNAc
# Summary of the method: as §1
# [13] = target: Gal(b1-3)GlcNAc(a1-3)Gal(b1-4)GlcNAc
# Summary of the method: as §1
# [14] = target: Gal(b1-3)GlcNAc(b1-6)[Gal(b1-3)]GalNAc
# Summary of the method: as §1
# [15] = target: Gal(b1-3)[Fuc(a1-4)]GlcNAc(b1-2)Man(a1-3)[Gal(b1-3)[Fuc(a1-4)]GlcNAc(b1-2)Man(a1-6)]Man(b1-4)GlcNAc(b1-4)[Fuc(a1-6)]GlcNAc
# Summary of the method: as §1
# [16] = target: Gal(b1-4)GlcNAc(b1-2)Man(a1-3)[GlcNAc(b1-4)][Gal(b1-4)GlcNAc(b1-2)Man(a1-6)]Man(b1-4)GlcNAc(b1-4)GlcNAc
# Summary of the method: as §1
# [17] = target: Gal(b1-4)GlcNAc(b1-3)Gal(b1-4)GlcNAc(b1-2)Man(a1-3)[Gal(b1-4)GlcNAc(b1-3)Gal(b1-4)GlcNAc(b1-2)Man(a1-6)]Man(b1-4)GlcNAc(b1-4)GlcNAc
# Summary of the method: as §1
# [18] = target: Gal(b1-4)GlcNAc(b1-3)Gal(b1-4)GlcNAc(b1-3)GalNAc
# Summary of the method: as §1
# [19] = target: Gal(b1-4)GlcNAc(b1-3)Gal(b1-4)GlcNAc(b1-3)[Gal(b1-4)GlcNAc(b1-3)Gal(b1-4)GlcNAc(b1-6)]GalNAc
# Summary of the method: as §1
# [20] = target: Gal3S(b1-3)[Fuc(a1-4)]GlcNAc
# Summary of the method: as §1
# Gal3S(b1-4)Glc = target: Gal3S(b1-4)Glc
# Summary of the method: as §1
# Gal3S4S(b1-4)GlcNAc = target: Gal3S4S(b1-4)GlcNAc
# Summary of the method: as §1
# Gal6S(b1-4)GlcNAc6S = target: Gal6S(b1-4)GlcNAc6S
# Summary of the method: as §1
# GalNAc(a1-3)GalNAc = target: GalNAc(a1-3)GalNAc
# Summary of the method: as §1
# [21] = target: GalNAc(a1-3)GalNAc(b1-3)Gal(a1-4)Gal(b1-4)Glc
# Summary of the method: as §1
# GalNAc(b1-3)Gal = target: GalNAc(b1-3)Gal
# Summary of the method: as §1
# GalNAc3S(b1-4)GlcNAc = target: GalNAc3S(b1-4)GlcNAc
# Summary of the method: as §1
# [22] = target: GlcNAc(b1-3)Gal(b1-4)GlcNAc(b1-2)Man(a1-3)[GlcNAc(b1-3)Gal(b1-4)GlcNAc(b1-2)Man(a1-6)]Man(b1-4)GlcNAc(b1-4)GlcNAc
# Summary of the method: as §1
# [23] = target: GlcNAc(b1-3)Gal(b1-4)GlcNAc(b1-3)Gal(b1-4)GlcNAc(b1-3)Gal(b1-4)GlcNAc(b1-2)Man(a1-3)[GlcNAc(b1-3)Gal(b1-4)GlcNAc(b1-3)Gal(b1-4)GlcNAc(b1-3)Gal(b1-4)GlcNAc(b1-2)Man(a1-6)]Man(b1-4)GlcNAc(b1-4)[Fuc(a1-6)]GlcNAc
# Summary of the method: as §1
# [24] = target: GlcNAc(b1-3)Gal(b1-4)GlcNAc(b1-6)[GlcNAc(b1-3)Gal(b1-3)]GalNAc
# Summary of the method: as §1
# [25] = target: GlcNAc(b1-3)[GlcNAc(b1-4)][GlcNAc(b1-6)]GlcNAc
# Summary of the method: as §1
# [26] = target: GlcNAc(b1-4)GlcNAc(b1-4)GlcNAc(b1-4)GlcNAc(b1-4)GlcNAc
# Summary of the method: as §1
# [27] = target: GlcNAc(b1-4)GlcNAc(b1-4)GlcNAc(b1-4)GlcNAc(b1-4)GlcNAc(b1-4)GlcNAc
# Summary of the method: as §1
# [28] = target: Man(a1-3)[Man(a1-6)]Man(a1-6)[Man(a1-2)Man(a1-3)]Man(b1-4)GlcNAc(b1-4)GlcNAc
# Summary of the method: as §1
# [29] = target: Man(a1-3)[Man(a1-6)]Man(b1-4)GlcNAc(b1-4)[Fuc(a1-6)]GlcNAc
# Summary of the method: as §1
# MurNAc(b1-4)GlcNAc = target: MurNAc(b1-4)GlcNAc
# Summary of the method: as §1
# [30] = target: Neu5Ac(a2-3)Gal(b1-3)GalNAc(b1-4)[Neu5Ac(a2-8)Neu5Ac(a2-3)]Gal(b1-4)Glc
# Summary of the method: as §1
# [31] = target: Neu5Ac(a2-3)Gal(b1-3)GlcNAc(b1-3)Gal(b1-3)GlcNAc
# Summary of the method: as §1
# [32] = target: Neu5Ac(a2-3)Gal(b1-4)GlcNAc(b1-3)Gal(b1-3)GlcNAc
# Summary of the method: as §1
# [33] = target: Neu5Ac(a2-3)Gal(b1-4)GlcNAc(b1-3)Gal(b1-4)GlcNAc(b1-2)Man(a1-3)[Neu5Ac(a2-3)Gal(b1-4)GlcNAc(b1-3)Gal(b1-4)GlcNAc(b1-2)Man(a1-6)]Man(b1-4)GlcNAc(b1-4)GlcNAc
# Summary of the method: as §1
# [34] = target: Neu5Ac(a2-3)Gal(b1-4)GlcNAc(b1-3)Gal(b1-4)GlcNAc(b1-3)Gal(b1-4)GlcNAc(b1-2)Man(a1-3)[Neu5Ac(a2-3)Gal(b1-4)GlcNAc(b1-3)Gal(b1-4)GlcNAc(b1-3)Gal(b1-4)GlcNAc(b1-2)Man(a1-6)]GalNAc
# Summary of the method: as §1
# [35] = target: Neu5Ac(a2-3)[GalNAc(b1-4)]Gal(b1-4)GlcNAc
# Summary of the method: as §1
# [36] = target: Neu5Ac(a2-3)[Neu5Ac(a2-6)]GalNAc
# Summary of the method: as §1
# [37] = target: Neu5Ac(a2-6)Gal(b1-4)GlcNAc
# Summary of the method: as §1
# [38] = target: Neu5Ac(a2-6)Gal(b1-4)GlcNAc(b1-3)Gal(b1-4)GlcNAc(b1-3)[Neu5Ac(a2-6)Gal(b1-4)GlcNAc(b1-3)Gal(b1-4)GlcNAc(b1-6)]GalNAc
# Summary of the method: as §1
# Neu5Ac(a2-6)GalNAc = target: Neu5Ac(a2-6)GalNAc
# Summary of the method: as §1
# [39] = target: Neu5Ac(a2-8)Neu5Ac(a2-3)Gal(b1-3)GalNAc(b1-4)[Neu5Ac(a2-3)]Gal(b1-4)Glc
# Summary of the method: as §1
# [40] = target: Neu5Ac(a2-8)Neu5Ac(a2-8)Neu5Ac(a2-3)[Gal(b1-3)GalNAc(b1-4)]Gal(b1-4)Glc
# Summary of the method: as §1
# [41] = target: Neu5Ac(a2-8)Neu5Ac(a2-8)Neu5Ac(a2-3)[GalNAc(b1-4)]Gal(b1-4)Glc
# Summary of the method: as §1
# Neu5Ac(b2-6)GalNAc = target: Neu5Ac(b2-6)GalNAc
# Summary of the method: as §1
# [42] = target: Neu5Ac9Ac(a2-3)Gal(b1-3)GlcNAc
# Summary of the method: as §1
# [43] = target: Neu5Gc(a2-3)Gal(b1-4)GlcNAc(b1-3)Gal(b1-4)GlcNAc(b1-2)Man(a1-3)[Neu5Gc(a2-3)Gal(b1-4)GlcNAc(b1-3)Gal(b1-4)GlcNAc(b1-2)Man(a1-6)]Man(b1-4)GlcNAc(b1-4)GlcNAc
# Summary of the method: as §1
# [44] = target: Neu5Gc(a2-3)Gal(b1-4)[Fuc(a1-3)]GlcNAc
# Summary of the method: as §1
# [45] = target: Neu5Gc(a2-8)Neu5Gc(a2-3)Gal(b1-4)GlcNAc(b1-3)Gal(b1-4)GlcNAc
# Summary of the method: as §1
binder,measurement,setting,value
B1,glycan array binding signal (z-score),[1],0.702
same,glycan array binding signal (z-score),[2],-0.319
same,glycan array binding signal (z-score),[3],1.54
same,glycan array binding signal (z-score),[4],-0.186
same,glycan array binding signal (z-score),[5],-0.137
same,glycan array binding signal (z-score),[6],-0.192
same,glycan array binding signal (z-score),[7],-0.241
same,glycan array binding signal (z-score),[8],-0.214
same,glycan array binding signal (z-score),[9],3.52
same,glycan array binding signal (z-score),[10],-0.15
same,glycan array binding signal (z-score),[11],-0.217
same,glycan array binding signal (z-score),[12],0.016
same,glycan array binding signal (z-score),[13],-0.103
same,glycan array binding signal (z-score),[14],-0.21
same,glycan array binding signal (z-score),[15],0.669
same,glycan array binding signal (z-score),[16],0.181
same,glycan array binding signal (z-score),[17],2.97
same,glycan array binding signal (z-score),[18],2.68
same,glycan array binding signal (z-score),[19],2.39
same,glycan array binding signal (z-score),[20],-0.306
same,glycan array binding signal (z-score),Gal3S(b1-4)Glc,-0.271
same,glycan array binding signal (z-score),Gal3S4S(b1-4)GlcNAc,-0.218
same,glycan array binding signal (z-score),Gal6S(b1-4)GlcNAc6S,-0.066
same,glycan array binding signal (z-score),GalNAc(a1-3)GalNAc,3.66
same,glycan array binding signal (z-score),[21],13.1
same,glycan array binding signal (z-score),GalNAc(b1-3)Gal,-0.195
same,glycan array binding signal (z-score),GalNAc3S(b1-4)GlcNAc,-0.277
same,glycan array binding signal (z-score),[22],-0.217
same,glycan array binding signal (z-score),[23],0.314
same,glycan array binding signal (z-score),[24],-0.285
same,glycan array binding signal (z-score),[25],-0.405
same,glycan array binding signal (z-score),[26],2.87
same,glycan array binding signal (z-score),[27],5.81
same,glycan array binding signal (z-score),[28],3.26
same,glycan array binding signal (z-score),[29],0.24
same,glycan array binding signal (z-score),MurNAc(b1-4)GlcNAc,-0.363
same,glycan array binding signal (z-score),[30],-0.184
same,glycan array binding signal (z-score),[31],-0.139
same,glycan array binding signal (z-score),[32],-0.206
same,glycan array binding signal (z-score),[33],2.77
same,glycan array binding signal (z-score),[34],4.29
same,glycan array binding signal (z-score),[35],0.019
same,glycan array binding signal (z-score),[36],1.01
same,glycan array binding signal (z-score),[37],-0.176
same,glycan array binding signal (z-score),[38],2.5
same,glycan array binding signal (z-score),Neu5Ac(a2-6)GalNAc,-0.345
same,glycan array binding signal (z-score),[39],-0.229
same,glycan array binding signal (z-score),[40],-0.353
same,glycan array binding signal (z-score),[41],0.236
same,glycan array binding signal (z-score),Neu5Ac(b2-6)GalNAc,-0.284
same,glycan array binding signal (z-score),[42],-0.339
same,glycan array binding signal (z-score),[43],-0.166
same,glycan array binding signal (z-score),[44],-0.306
same,glycan array binding signal (z-score),[45],-0.237
